High-throughput results deposited in PubChem BioAssay by National Center for Advancing Translational Sciences (NCATS).
Many of the other results were omitted from the sample, so hits are more common in it than they were.
Pf Dd2 growth: qHTS Primary assay for Inhibitors of Plasmodium falciparum Dd2 growth in vitro; P. falciparum Dd2 growth, SYBR Green, 72 h; Potency, µM (series often up to 28.9 µM), for inactives: at the top dose activity, negative = inhibition, most hits filed as inhibitors; 120,000 tested, 4.3% active; active = well fitted inhibition curve with a large enough effect;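 also: plate controls were DMSO vehicle for no effect and reference drug for full effect; nearly all actives have a fitted effect of over 65% in size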
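Infected erythrocytes (Dd2, 0.3% parasitemia, 2.5% hematocrit final) are added to compound in RPMI-1640/Albumax II medium, grown 72 h at 37C in low oxygen, then lysed with saponin/Triton-X containing SYBR Green and read by fluorescence.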
Starred values were filed as active, the others as inactive; [ ] = another dose, or the depositor's remark. Potency is read from the fitted curve at half-maximal effect.

For CN(Cc1ccc(OC(F)(F)F)cc1)C1CCc2ccccc21 (stereo unspecified) the results were Pf Dd2 growth -12.0%[44.1 µM].
CCc1cccc(NC(c2ccccc2)c2nnc(-c3ccccc3F)o2)c1 (stereo unspecified) was read as Pf Dd2 growth 11.2µM*.
For CC(C)NC(=O)C[C@@H]1c2nc(NC(=O)c3c(F)cccc3F)sc2C[C@@H]2[C@](C)(CO)[C@H](O)CC[C@]21C the results were Pf Dd2 growth -8.2%.
`CCCNC(=O)O[C@@H]1CC[C@]2(C)[C@H](CC[C@@H](O)[C@H]2CC(=O)N2CCCC2)[C@]1(C)CO` gave Pf Dd2 growth 0.2%[44.1 µM].
`COc1cc(Cl)ccc1C(=O)N1CCC(OC2CCN(C)CC2)CC1` gave Pf Dd2 growth inactive.
Screening Cc1ccccc1OCCn1cc(C(=O)c2ccco2)c2ccccc21 returned Pf Dd2 growth 1.26µM*.
Cc1ccc(C(=O)NCC(=O)N2CCN(c3ccccn3)CC2)cc1 was read as Pf Dd2 growth inactive.
Screening O=C1CCCCCN1C1CCN(Cc2ccsc2)CC1 returned Pf Dd2 growth 7.08µM*.
